Assay outcomes: PubChem, several laboratories
CYP2C9 act – CYP2C9 (human) activation; P11712; AID 1024; recombinant CYP2C9, luciferin-H conversion, luminescence; stronger effect = higher value; factor 1 = untreated enzyme, 0 = blocked; activation factor at 5 µM; actives 1.4% (n = 96,000);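 active means activation factor of 2 or more for CYP2C9 at a 5 µM dose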;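 further: 0 = sulfaphenazole-blocked wells and 1 = vehicle-only wells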
Pyk2 oligo antag – Pyk2 (human) oligomerization antagonism | Q293 cells, Pyk2 FERM NanoBiT luminescence; stronger effect = lower value | Q14289 | actives 0.83% (n = 99,000) | z-score (the deposit names both 25 µM and 10 µM);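 active means Z-score of -3 or lower, scaled per plate to the spread of control and sample wells; inactive means z-score above -3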;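 further: negative z-score means lost luminescence so less FERM oligomerization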
Cav32 inh – blocks human Cav3.2 T-type calcium channel; actives 4% (n = 100,000); B-score at 10 µM; Cav3.2-expressing cells, Fluo-4 calcium fluorescence FDSS; stronger effect = lower value; O95180;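 active means single-dose well whose peak fluorescence ratio is a statistical outlier from its plate by either plate-standardised score or position-corrected B-score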
CYP2C9 inh – inhibitors of human CYP2C9; P11712; CYP2C9 Supersomes, luciferin-H conversion, luminescence; inhibition, % at 5 µM; actives 20% (n = 96,000);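 active means blocking of liver enzyme CYP2C9 beyond about 50% at 5 µM, limit read from the data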
CYP2C19 act – cytochrome P450 2C19 (human) activation; P33261; recombinant CYP2C19, luciferin-H EGE luminescence; stronger effect = higher value; 0 = fully inhibited enzyme, 1 = untreated enzyme; 96,000 tested, under 10 active; activation factor at 5 µM;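 active means activation factor of at least 2 at 5 µM in the primary screen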;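 further: 0 = wells with 2.5 mM tranylcypromine and 1 = vehicle-only wells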
CYP2C19 inh – blocks human cytochrome P450 2C19; CYP2C19 Supersomes, luciferin-H EGE luminescence, 30 min; inhibition, % at 5 µM; actives 21% (n = 96,000); P33261;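 active means CYP2C19 inhibition above a set limit at 5 µM in the primary screen, cut at about 50% in these data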;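 further: plate controls were negative control wells for no effect and 2.5 mM tranylcypromine positive control for full effect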
Active calls of the source: *; · = not tested or not shown. Rows were chosen to be rich in hits. Some 27% of all compounds tested hit in one or more screens of this group.

SMILES | CYP2C9 act | Pyk2 oligo antag | Cav32 inh | CYP2C9 inh | CYP2C19 act | CYP2C19 inh
CC(C)C(=O)NC(c1ccco1)c1c(O)ccc2ccccc12 (centres undefined) | 0.3 | -1.7 | -0.7 | 66* | 0.7 | 26
CC(C)C(=O)NC(c1ccccc1Cl)c1c(O)ccc2ccccc12 (centres undefined) | 0.9 | -3.8* | 0.85 | 12 | 0.8 | 22
O=C(Nc1nccs1)c1cccc(NC(=O)C2CC2)c1 | 0.7 | -0.71 | 0.52 | 30 | 0.8 | 18
Cc1c(NC(=O)CSc2ccccc2C(=O)Nc2cccnc2)c(=O)n(-c2ccccc2)n1C | 0.9 | 0.48 | · | 9 | 1.1 | -6
CC(C)(C)n1nnnc1C(c1ccc(C(F)(F)F)cc1)N(Cc1ccc(F)cc1)Cc1ccco1 (centres undefined) | · | -0.44 | -4.3* | · | · | ·
CCCCCCCCCOC(=O)C[n+]1csc(CCO)c1C | 0.9 | -0.05 | 2 | 7 | 0.2 | 76*
CC(C)(C)n1nnnc1C(c1cccc(C#N)c1)N1CCC(Cc2ccccc2)CC1 (centres undefined) | 0.2 | -0.51 | -4.8* | 83* | 0.3 | 66*
COc1ccc2[nH]c(=O)c(CN(Cc3ccc(C)cc3)Cc3nnnn3CC3CCCO3)cc2c1 (centres undefined) | 0.2 | 0.02 | -4.1 | 84* | 0.4 | 60*
COc1cccc(Oc2ccc(N)cn2)c1 | 1.1 | 0.01 | -1.6 | -6 | 0.8 | 19
COc1ccc(CCNC(=O)C2CCN(Cc3nc(-c4ccccc4C)oc3C)CC2)cc1OC | 0.8 | 0.39 | -0.069 | 21 | 1 | 4
NC(=O)CSc1nnc(Cc2cccs2)n1C1CCCCC1 | 1.1 | 0.17 | 1.1 | -11 | 1.1 | -6
Cc1ccc(-c2nc3cccnc3o2)cc1NC(=O)COc1ccc(C(C)(C)C)cc1 | 0.4 | -2.9 | -0.79 | 55* | 0.7 | 33
CCOc1ccc(S(=O)(=O)NCCCN2CCOCC2)c2ccccc12 | 1.6 | 0.29 | 1.6 | -56 | 0.4 | 60*
Cc1ccc(S(=O)(=O)N(CC(=O)N2CCCC2)C2CCCCC2)cc1 | · | 0.51 | 0.17 | · | · | ·
O=c1[nH]c2ccc(Cl)cc2c(-c2ccccc2)c1SC(=S)N1CCCCC1 | 0.5 | -0.8 | 0.2 | 52* | 1.1 | -8
N#CC1=C(SCC(=O)NC2CC2)NC(=O)C(C#N)C12CCCCC2 (centres undefined) | 0.3 | -0.19 | -0.038 | 68* | 0.8 | 20
COc1ccc(S(=O)(=O)N2CCCCCC2)cc1C(=O)OCC(=O)NCC(C)C | 0.6 | 0.03 | 1.1 | 41 | 0.7 | 35
Cn1nc(C(F)(F)F)c(C(=O)Nc2ccc(F)cc2F)c1Oc1cccc(Cl)c1 | 0.8 | -0.33 | -2 | 22 | 0.9 | 14
CC(NC(=O)COC(=O)CCNC(=O)c1ccco1)C12CC3CC(CC(C3)C1)C2 (centres undefined) | 0.4 | 1.2 | 0.11 | 56* | 0.5 | 51*
CCOCCCNCC(=O)Nc1ccccc1N1CCOCC1 | 1.2 | -0.19 | 1.4 | -22 | 1 | 0
N#CCCn1nc(-c2ccccc2)cc1-n1c(C(F)(F)F)nc2ccccc21 | 0 | -0.7 | -3.4* | 96* | 0.1 | 87*
CCOC(=O)C(O)(CCC(O)(C(=O)OCC)C(=O)OCC)C(=O)OCC | 1 | 1.2 | 0.88 | -4 | 0.8 | 19
CCOC(=O)CSc1nnc(Cn2nnc(-c3ccccc3)n2)n1C | 1 | 0.68 | 0.51 | 3 | 0.9 | 10
COCCCNC(=O)C1CCN(C(=O)Nc2ccc(Cl)cc2)CC1 | 0.9 | -0.26 | 0.97 | 14 | 0.9 | 12
O=C(Nc1ccc2c(c1)OCO2)C1CCCCN1S(=O)(=O)c1ccccc1 (centres undefined) | 0.4 | -0.71 | 0.34 | 64* | 0 | 98*
SMILES | CYP2C9 act | Pyk2 oligo antag | Cav32 inh | CYP2C9 inh | CYP2C19 act | CYP2C19 inh
COc1ccc(N(CC(=O)Nc2cccc(OC)c2)S(=O)(=O)c2c(C)nn(C)c2C)cc1 | 0.2 | -0.99 | 0.42 | 83* | 0.3 | 75*
O=C(O)/C=C/C(=O)Nc1ccccc1C(=O)Nc1ccccc1 | 1 | -0.06 | 1.8 | 4 | 1.5 | -48
CCOC(=O)c1c(NC(=O)CSc2nc3ccccc3s2)sc(C(C)=O)c1C | 0.2 | -0.69 | -2.6 | 78* | 0.7 | 29
C=C(C)Cn1c(-c2ccccc2)nc2ccccc21 | 0.6 | 0.08 | -4.1* | 42 | 0.3 | 69*
Clc1ccc(-n2nnnc2-c2ccccc2)cc1 | 0.4 | -0.05 | 0.24 | 61* | 0 | 98*
Cc1cc(C)n(-c2nc3ccccc3[nH]c2=O)n1 | · | 0.26 | 0.7 | · | · | ·
O=C(Nc1cccc2cccnc12)c1ccc(Br)o1 | 2.2* | -0.97 | -0.1 | -119 | 0.8 | 15
O=C(CCCCCN1C(=O)c2ccccc2C1=O)NCCc1nc2ccccc2[nH]1 | 0.1 | -0.87 | -0.52 | 91* | 0.1 | 95*
N#Cc1c(NC(=O)CSc2nnc(-c3ccccc3O)n2-c2ccccc2)sc2c1CCCC2 | 0.3 | -0.46 | -4.8* | 67* | 0.3 | 74*
COc1ccc(/C=C/C(=O)NCc2cn(C)nc2C)cc1COc1ccc(Br)cc1 | 0.4 | -0.92 | -2.2 | 60* | 0.3 | 67*
CC1(C(=O)Nc2nnc(C(C)(C)C)s2)Cc2ccccc2C(=O)O1 (centres undefined) | 0.9 | -1.3 | 0.051 | 12 | 1.1 | -5
Cc1ccc(CNC(=O)C(Cc2ccccc2)NS(=O)(=O)c2cccs2)cc1 (centres undefined) | 1 | -0.28 | -1.6 | 2 | 0.4 | 61*
COc1ccc(S(=O)(=O)Nc2cc(Cl)ccc2OC)cc1 | 0.6 | -0.09 | -1.9 | 38 | 0 | 99*
Cc1noc2ncnc(Oc3ccc(F)cc3)c12 | 1.1 | 0.91 | 0.033 | -7 | 1 | 5
CCOC(=O)C1(CCSC)NC(c2ccco2)C2C(=O)N(C)C(=O)C21 (centres undefined) | 1.1 | -0.07 | 2.4 | -7 | 0.9 | 6
Cc1cccc(C(=O)Oc2ccccc2C2C[C@]3(C)CC(=O)NC3N2C(=O)c2cccc(C)c2)c1 (some centres undefined) | 0.4 | -1.3 | 0.034 | 57* | 0.6 | 41
O=C1Nc2ccc(S(=O)(=O)N3CCCC3C(=O)O)c3cccc1c23 (centres undefined) | 1 | · | 0.36 | -3 | 1 | -1
COc1ccc(C2C(C(=O)NCc3cccnc3)c3ccccc3C(=O)N2C)cc1OC (centres undefined) | 0.3 | 0.36 | -0.044 | 70* | 1.1 | -14
O=C(OCC(=O)N1CCN(c2ccccc2)CC1)c1ccc2ncsc2c1 | 1.6 | 0.04 | -1.7 | -63 | 0.3 | 73*
COCCn1nnnc1SCC(=O)c1ccc(F)cc1 | · | -0.35 | 0.83 | · | · | ·
Cc1cc(C)c(NC(=O)C2CCCN2C(=O)NC2CCCCC2)c(C)c1 (centres undefined) | · | -0.55 | 0.88 | · | · | ·
Cc1ccc(C)n1-n1c(C)nc2scc(-c3ccccc3)c2c1=O | 0.3 | -0.96 | -6.9* | 74* | 0.3 | 72*
CCCOc1ccc(Br)cc1/C=N/O | 0.7 | 1.3 | -4.9* | 26 | 0.7 | 34
COc1ccc(-n2nnnc2SCC(=O)c2ccc3c(c2)OCCO3)c(OC)c1 | 1.2 | 0.93 | · | -16 | 1.1 | -8
